Assay [1] is described as follows: inhibitors of TNFa-induced NFkB p65 translocation, primary screen, imaging, HUVEC, MLSMR starter and 10KST1 sets (AID 438;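 active = inhibition above 20% together with a positive visual image hit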;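 note: compound added about 3h40 before a 20 min TNFalpha stimulation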;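 for inhibition: signal is the nuclear over cytoplasmic p65 intensity ratio per well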). The note with it: HUVEC TNFa-induced p65 nuclear translocation; cell count: measured here: nuclei count (cytotoxicity indicator), at 2.08 µM; inhibition: at 2 µM, stronger effect = higher value, 0% TNFa-plus-vehicle, 100% no-TNFa wells.
The nature of assay [2]: reduction of polyQ htt aggregates in cells – imaging, exon1htt(103Q)mCFP cells, high-content imaging, primary screen (AID 483;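 active = visual image review flags a hit and inhibition of aggregation exceeds 20%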;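 note: compound exposure lasted 3 days before fixation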;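 for nuclei count: percent of the per-plate median nuclei count of sample wells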). The note with it: exon1htt(103Q)mCFP cell line, aggregate imaging, at 2 µM; inhibition of aggregation: stronger effect = higher value; nuclei count: measured here: cell count, toxicity.
Assay [3] can be described thus: endothelial E-selectin expression blockers – imaging, HUVEC, immunofluorescence, MLSMR starter and 10KST1 sets, primary screen (AID 487;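 active = visually confirmed hit in the image check and inhibition above 20%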;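 for inhibition: signal is fraction of cell area covered by stained E-selectin grains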;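 for nuclei count: 100% = median nuclei count of all wells on the same plate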). The note with it: HUVEC TNFalpha-induced E-selectin immunofluorescence imaging, at 2 µM; inhibition: stronger effect = higher value; nuclei count: measured here: cell number, toxicity.
In assay [4] the target is Voltage-gated potassium channel subunit beta-2 (Rattus norvegicus) (UniProt P62483). Nature of the assay: inhibitors of rat Kvbeta2 reductase activity – biochemical, NADPH fluorescence, primary screen (AID 622;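 active = fluorescence slope higher than the sample average by over 3 SD, cut at about -0.22 in these data, passing the limit was not always enough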;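 note: slope of raw intensity against log time taken from 70 to 1610 s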). The note with it: recombinant KvBeta, 4-cyanobenzaldehyde reduction, at 10 µM, stronger effect = higher value.
Chain of Voltage-gated potassium channel subunit beta-2 (Rattus norvegicus) (P62483 whole entry, looked up): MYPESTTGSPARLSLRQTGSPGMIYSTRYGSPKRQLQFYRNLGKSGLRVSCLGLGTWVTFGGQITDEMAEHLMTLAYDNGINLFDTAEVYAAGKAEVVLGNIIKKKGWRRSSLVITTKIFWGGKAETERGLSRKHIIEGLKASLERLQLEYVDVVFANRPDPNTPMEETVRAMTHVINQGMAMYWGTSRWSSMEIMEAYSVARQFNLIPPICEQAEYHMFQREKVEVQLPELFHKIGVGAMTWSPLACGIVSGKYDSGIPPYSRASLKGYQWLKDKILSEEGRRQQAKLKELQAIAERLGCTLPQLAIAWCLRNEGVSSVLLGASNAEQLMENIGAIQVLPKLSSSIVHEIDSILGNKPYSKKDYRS
Assay [5] has the same target. Nature of the assay: enhancers of rat Kvbeta2 NADPH turnover – biochemical, NADPH fluorescence, primary screen (AID 623;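 active = NADPH fluorescence slope more negative than the mean of all samples by about 3 SD, 99.7% confidence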;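 note: fluorescence intensity change per second fitted from 20 to 320 s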). The note with it: Recombinant KvBeta, NADPH fluorescence decrease slope, 10 min; at 10 µM; stronger effect = lower value.
Assay [6] deals with Alpha-2C adrenergic receptor (Homo sapiens) (UniProt P18825). Nature of the assay: compounds altering alpha2C-coupled GIRK flux – cell-based, HEK293 alpha2C/GIRK1/2, thallium flux, primary screen (AID 624).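 Note: slope of fluorescence ratio to pre-addition baseline per second over 15 to 24 s.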 The note with it: thallium flux BTC fluorescence, at 10 µM, actives lie on both sides.
Chain of Alpha-2C adrenergic receptor (Homo sapiens) (P18825 whole entry, looked up): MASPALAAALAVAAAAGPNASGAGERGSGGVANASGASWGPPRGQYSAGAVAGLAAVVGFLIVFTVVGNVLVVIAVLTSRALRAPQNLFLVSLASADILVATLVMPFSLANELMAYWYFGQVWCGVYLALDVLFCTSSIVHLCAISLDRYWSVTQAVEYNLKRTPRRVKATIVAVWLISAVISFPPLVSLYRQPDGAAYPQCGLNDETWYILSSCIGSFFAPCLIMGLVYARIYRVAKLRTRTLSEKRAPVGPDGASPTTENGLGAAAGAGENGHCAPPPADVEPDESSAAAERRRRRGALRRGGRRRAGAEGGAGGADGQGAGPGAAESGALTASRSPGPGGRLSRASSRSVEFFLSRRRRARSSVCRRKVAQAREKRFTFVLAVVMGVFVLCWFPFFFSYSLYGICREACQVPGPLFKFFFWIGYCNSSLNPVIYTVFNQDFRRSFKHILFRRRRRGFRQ
Assay [7] is described as follows: blockers of RIG-like receptor reporter activation – cell-based, Sendai virus stimulus, luciferase, 10K MLSCN set, TLR/RLR signaling modifier project, primary screen (AID 602276;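 active = inhibition at or above 50% at 10 µM; inactive = inhibition below 50%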;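 note: firefly luciferase from ISG56 promoter only with Renilla not read in this screen; 0% = Sendai virus plus DMSO and 100% = medium plus DMSO without virus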). The note with it: HEK293 RL24 IRF3 luciferase reporter, at 10 µM, stronger effect = higher value. Background: Reporter assays use an easily measured gene product as a stand-in for the process of interest.

Assay [8] can be described thus: TLR3 IRF3 reporter activation blockers – cell-based, poly I:C stimulus, luciferase, 10K MLSCN set, primary screen (AID 602277;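 active = inhibition of the reporter signal at or above 50%; inactive = inhibition below 50%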). The note with it: HEK293-TLR3 RL24 IRF3 luciferase reporter, at 10 µM, stronger effect = higher value.

The source made the active and inactive calls.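 Rule for the calls, unless noted: active = fluorescence slope after compound addition differing from the mean of all screened samples at 99.7% confidence, in either direction; inactive = the rest.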

For the compound `CC(=O)c1ccc(OCC(O)CN2CCN(Cc3ccc4c(c3)OCO4)CC2)cc1` (centres undefined), in assay [1], the cell count is 522. Further, the inhibition in assay [1] is 4.5% (inactive); in assay [3], -33.9% (inactive); in assay [7], 11.6% (inactive); in assay [8] it was 40.6% (inactive). For the same compound, in assay [2], the inhibition of aggregation was -3.8% (inactive). Also, the nuclei count in assay [2] turned out to be 87.9%; in assay [3] it was 108%. The fluorescence slope in assay [4] is -0.536 (inactive). For the same compound, the NADPH fluorescence slope in assay [5] was -4.2e-05 (inactive). For the same compound, in assay [6], the slope is 0.0062 (inactive).
Take `CCCCCC(=O)N(CN1C(=O)CCC1=O)c1ccccc1`: in assay [1], the cell count amounted to 806. Besides, the inhibition was 5.4% (inactive) in assay [1], 21.6% (inactive) in assay [3], 9.92% (inactive) in assay [7] and 13.3% (inactive) in assay [8]. Further, the inhibition of aggregation in assay [2] is -9.8% (inactive). In addition, the nuclei count worked out at 100% in assay [2] and 111% in assay [3]. The fluorescence slope in assay [4] is -0.283 (inactive). In addition, the NADPH fluorescence slope in assay [5] is -4e-05 (inactive). Moreover, the slope in assay [6] is 0.00618 (inactive).
For the compound `Cc1ccc(CNC(=O)C2CCN(S(=O)(=O)c3cccs3)CC2)o1`, the cell count in assay [1] stood at 296. Besides, the inhibition in assay [1] is -3.4% (inactive); in assay [3] it was -23.9% (inactive); in assay [7] it was 7.81% (inactive); in assay [8] it was 5.31% (inactive). The inhibition of aggregation in assay [2] is 11.2% (inactive). Moreover, the nuclei count in assay [2] worked out at 76.7%; in assay [3], 103%. Also, the fluorescence slope in assay [4] was -0.617 (inactive). Further, the NADPH fluorescence slope in assay [5] is -3.4e-05 (inactive). The slope in assay [6] is 0.00605 (inactive).
Turning to `CCCN(CCC)CCCNS(=O)(=O)c1ccc2c(c1)oc(=O)n2C`, in assay [1], the cell count amounted to 377. Also, the inhibition in assay [1] is -2.4% (inactive); in assay [3], -61.9% (inactive); in assay [7], 16.6% (inactive); in assay [8] it was 23% (inactive). Besides, the inhibition of aggregation in assay [2] is 6.1% (inactive). Moreover, the nuclei count in assay [2] was 102%; in assay [3], 112%. In addition, in assay [4], the fluorescence slope was -0.432 (inactive). Also, the NADPH fluorescence slope in assay [5] is -9.3e-05 (inactive). In addition, the slope in assay [6] is 0.00475 (inactive).
As to `CCCC(=O)n1nc(-c2ccc(OC)cc2)nc1N`, the cell count in assay [1] turned out to be 239. Further, the inhibition in assay [1] is -3.7% (inactive); in assay [3] it was -20.1% (inactive); in assay [7], 12.9% (inactive); in assay [8], 14.6% (inactive). The inhibition of aggregation in assay [2] was 17.1% (inactive). Moreover, the figures for the nuclei count in assay [2] and in assay [3] were 80% and 77%, respectively. Further, the fluorescence slope in assay [4] was -0.483 (inactive). Moreover, the NADPH fluorescence slope in assay [5] was -4.3e-05 (inactive). Further, the slope in assay [6] is 0.00574 (inactive).
Take `O=C1C2C3C=CC(C3)C2C(=O)N1Cc1ccccc1` (centres undefined): the cell count in assay [1] was found to be 480. The inhibition was -9.2% (inactive) in assay [1], 40.2% (inactive) in assay [3], -1.99% (inactive) in assay [7] and -2.25% (inactive) in assay [8]. Besides, in assay [2], the inhibition of aggregation was -2.3% (inactive). Further, the nuclei count in assay [2] turned out to be 102%; in assay [3], 74.3%. In assay [4], the fluorescence slope was -0.618 (inactive). In addition, the NADPH fluorescence slope in assay [5] was -6.1e-05 (inactive). For the same compound, the slope in assay [6] was 0.00345 (inactive).
Turning to `COc1ccc(-c2c3c(=O)n(C)c(=O)n(C)c3cn2-c2cccc(OC)c2)cc1`, the cell count in assay [1] was determined as 430. For the same compound, the inhibition in assay [1] was 5.2% (inactive); in assay [3] it was -50.3% (inactive); in assay [7], -0.838% (inactive); in assay [8], 0.686% (inactive). Further, the inhibition of aggregation in assay [2] was 5.3% (inactive). Also, the results for the nuclei count in assay [2] and in assay [3] were 110% and 99.9%, respectively. Also, the fluorescence slope in assay [4] is -0.605 (inactive). Also, the NADPH fluorescence slope in assay [5] is 6.5e-06 (inactive). Also, the slope in assay [6] was 0.00638 (inactive).
Consider `Clc1ccccc1OCCCCn1ccnc1`, for which, in assay [1], the cell count was 425. The inhibition in assay [1] was -0.2% (inactive); in assay [3], 14.5% (inactive); in assay [7] it was -3.32% (inactive); in assay [8], 5.03% (inactive). The inhibition of aggregation in assay [2] was -10.9% (inactive). For the same compound, the nuclei count in assay [2] is 97.3%; in assay [3] it was 106%. Moreover, in assay [4], the fluorescence slope is -0.464 (inactive). Further, the NADPH fluorescence slope in assay [5] is -5.3e-05 (inactive). Moreover, in assay [6], the slope is 0.0106 (active).
Turning to `Cn1cccc1Cc1nnc(SCC(=O)Nc2ccccc2F)n1CCc1ccccc1`, the cell count in assay [1] worked out at 614. Also, the inhibition in assay [1] was -7.4% (inactive); in assay [3], -52.6% (inactive); in assay [7], 3.46% (inactive); in assay [8] it was 10.1% (inactive). Besides, the inhibition of aggregation in assay [2] is 7.5% (inactive). Besides, the nuclei count in assay [2] was found to be 92.6%; in assay [3], 103%. In addition, the fluorescence slope in assay [4] was -0.619 (inactive). The NADPH fluorescence slope in assay [5] is 1.5e-05 (inactive). Also, the slope in assay [6] was 0.00629 (inactive).
Turning to `Cn1c(C(=O)NCCC2=CCCCC2)cc2c(=O)n3ccccc3nc21`, the cell count in assay [1] was 261. Moreover, the inhibition in assay [1] is 31.6% (active); in assay [3] it was 46.7% (inactive); in assay [7] it was -27.5% (inactive); in assay [8], -62% (inactive). Further, the inhibition of aggregation in assay [2] is 5.6% (inactive). Further, the nuclei count amounted to 92.2% in assay [2] and 71.3% in assay [3]. In addition, in assay [4], the fluorescence slope is -0.128 (active). Also, the NADPH fluorescence slope in assay [5] was 1.2e-05 (inactive). In addition, in assay [6], the slope was 0.00542 (inactive).
With `O=C(NS(=O)(=O)c1ccc(NC(=O)C2CCCO2)cc1)c1ccccc1` (centres undefined), in assay [1], the cell count worked out at 577. The inhibition in assay [1] is -6% (inactive); in assay [3] it was -46.8% (inactive); in assay [7], 11.4% (inactive); in assay [8] it was 17.7% (inactive). For the same compound, the inhibition of aggregation in assay [2] is 2.1% (inactive). In addition, the nuclei count is 110% in assay [2] and 125% in assay [3]. Also, the fluorescence slope in assay [4] was -0.328 (inactive). In addition, the NADPH fluorescence slope in assay [5] is -5.2e-05 (inactive). Also, the slope in assay [6] is 0.00463 (inactive).
On to `COc1ccc(/C=N/n2cnnc2SCc2ccc(OC)cc2)cc1`, for which the cell count in assay [1] is 378. Moreover, the inhibition in assay [1] was 3.1% (inactive); in assay [3], -27.7% (inactive); in assay [7] it was 6.24% (inactive); in assay [8], 0.256% (inactive). In assay [2], the inhibition of aggregation was 1.4% (inactive). Besides, the nuclei count is 96.9% in assay [2] and 108% in assay [3]. Further, in assay [4], the fluorescence slope was -0.348 (inactive). Besides, in assay [5], the NADPH fluorescence slope was -4.9e-05 (inactive). Further, the slope in assay [6] is 0.00577 (inactive).
For the compound `Nc1nc(CSc2nc3ccccc3[nH]2)nc(N2CCOCC2)n1`, the cell count in assay [1] is 675. Moreover, the inhibition in assay [1] is -17.6% (inactive); in assay [3], -51% (inactive); in assay [7] it was 3.37% (inactive); in assay [8] it was 18.9% (inactive). In addition, the inhibition of aggregation in assay [2] was -0.7% (inactive). Also, the values for the nuclei count in assay [2] and in assay [3] were 87.9% and 111%, respectively. The fluorescence slope in assay [4] was -0.449 (inactive). For the same compound, the NADPH fluorescence slope in assay [5] is -3.7e-05 (inactive). Moreover, the slope in assay [6] is 0.00382 (inactive).
As for `CCCCOc1ccccc1NC(=O)c1ccco1`, in assay [1], the cell count came out at 334. Also, the inhibition was 11% (inactive) in assay [1], -54.6% (inactive) in assay [3], 18.5% (inactive) in assay [7] and 18.5% (inactive) in assay [8]. In addition, the inhibition of aggregation in assay [2] is -21.3% (inactive). For the same compound, the figures for the nuclei count in assay [2] and in assay [3] were 91.7% and 122%, respectively. For the same compound, the fluorescence slope in assay [4] was -0.517 (inactive). Also, the NADPH fluorescence slope in assay [5] is -4.6e-05 (inactive). The slope in assay [6] is 0.00466 (inactive).

The inhibition is the relative decrease from the control value, in per cent.
